In assay [1] the test system is Zika virus NS2B-NS3 protease (unlinked complex). The experiment in a line: Confirmatory screen GU AMC qHTS for Zika virus inhibitors (AID 1347153). Also: nearly all actives have a fitted effect of over 70% in size. A digest of the protocol:
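Unlinked enzyme 25 nM, Tris pH 8.0/0.01% Tween 20; cpd 15 min RT, dark; + AMC substrate 10 µM (Km 18.3 µM); 340/450 nm read at t0 and 15 min; % inhibition → 4-param fit.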
(qHTS replaces the single test concentration by a dilution series.)

The nature of assay [2]: Confirmatory screen GU Rhodamine qHTS for Zika virus inhibitors qHTS (AID 1347157). Also: potency is read from the fitted curve at half-maximal effect; nearly all actives have a fitted effect of over 70% in size. The following applies: purified enzyme assay, Rhodamine110 substrate fluorescence, 15 min. A digest of the protocol: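 Compounds, tested up to 114 microM, were incubated for 15 minutes with 25 nM unlinked NS2B-NS3 protease at pH 8.0. Cleavage of 1.5 microM Rhodamine110 substrate was then followed by fluorescence for 15 minutes.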

Assay [3] has as its system Zika virus NS2B-NS3 protease (unlinked complex). The experiment in a line: Primary screen GU Rhodamine qHTS for Zika virus inhibitors: Unlinked NS2B-NS3 protease assay (AID 1347159). Also: nearly all actives have a fitted effect of over 60% in size. Also: potency is read from the fitted curve at half-maximal effect. A digest of the protocol:
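Unlinked NS2B/NS3, 25 nM; Rhod110 peptide, 1.5 microM; compounds, up to 114 microM. Reaction run 15 min at RT in 10 mM Tris-HCl pH 8.0, 0.01% Tween 20; kinetic fluorescence change fitted with a 4-parameter Hill model.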

In assay [4] the test system is Zika virus NS2B-NS3 protease (linked construct). Description: Primary screen NINDS Rhodamine qHTS for Zika virus inhibitors (AID 1347160). Also: nearly all actives have a fitted effect of over 55% in size. Also: potency is read from the fitted curve at half-maximal effect. A digest of the protocol:
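Single-chain NS2B-NS3 protease, 25 nM, pH 8.0; compounds preincubated 15 min. Activity: Rhodamine110 release from 1.5 microM substrate over 15 min, room temperature, data fitted to 4-parameter Hill.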

Assay [5] in a line: Confirmatory screen NINDS Rhodamine qHTS for Zika virus inhibitors (AID 1347161). Also: potency is read from the fitted curve at half-maximal effect; nearly all actives have a fitted effect of over 60% in size. The following applies: purified enzyme assay, Rhodamine110 substrate fluorescence, 15 min. A digest of the protocol: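 Purified linked NS2B-NS3 protease (NS2B hydrophilic domain joined to NS3 protease by flexible linker), 25 nM in 10 mM Tris-HCl pH 8.0, 0.01% Tween 20. Compounds titrated, 15 min preincubation at room temperature; 1.5 microM Rhodamine110 substrate, FITC fluorescence change over 15 min.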

For assay [6], the system named is Zika virus NS2B-NS3 protease (linked). Description: 384 well plate NINDS AMC confirmatory qHTS for Zika virus inhibitors (AID 1347163). Also: nearly all actives have a fitted effect of over 50% in size. Also: potency is read from the fitted curve at half-maximal effect. A digest of the protocol: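 Fluorescence at 355/460 nm was read after 25 minutes of cleavage of 30 microM Ac-VKTGKR-AMC at room temperature, in the dark. Before substrate addition, compounds (up to 1 mM final) sat ~15 minutes with 5, 30 or 60 nM linked protease. Signals were normalized to no-enzyme and no-inhibitor wells.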

Assay [7] deals with Zika virus NS2B-NS3 protease (linked construct). The experiment in a line: 384 well plate NINDS Rhodamine confirmatory qHTS for Zika virus inhibitors (AID 1347164). Also: potency is read from the fitted curve at half-maximal effect; nearly all actives have a fitted effect of over 65% in size. The following applies: rhodamine-110 peptide substrate fluorescence. A digest of the protocol:
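Compounds are incubated about 15 minutes with linked protease (5, 30 or 60 nM final). Rhodamine 110-tagged Ac-LKRR substrate (10 microM final) is added and fluorescence measured after 25 minutes.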

Assay [8] deals with Zika virus NS2B-NS3 protease. Description: Primary screen GU AMC qHTS for Zika virus inhibitors (AID 1347154). Also: nearly all actives have a fitted effect of over 70% in size. A digest of the protocol:
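Unlinked Zika NS2B hydrophilic domain–NS3 protease complex at 25 nM in 10 mM Tris-HCl pH 8.0, 0.01% Tween 20, with an AMC peptide substrate. Fluorescence change (340/450 nm) over 15 min at room temperature, normalized to controls, fitted to 4-parameter Hill.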

The target in assay [9] is Lysine-specific demethylase 5B (Homo sapiens) (UniProt Q9UGL1). The experiment in a line: Optimization screen for KDM5B Histone Demethylases FDH coupled qHTS against the LOPAC library (AID 1347166). A digest of the protocol: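 KDM5BDeltaAP (200nM final) in 50mM HEPES pH 7.5, 0.01% Tween-20 was preincubated with compound for 10 min at room temperature. A substrate mix of 12.5uM H3K4Me3, 25uM a-ketoglutarate, ascorbate, Fe2+, NAD+ and formaldehyde dehydrogenase was then added. NADH fluorescence (340/450 nm) was read initially and after 30 min.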
Sequence of Lysine-specific demethylase 5B (Homo sapiens) (Q9UGL1 whole entry, looked up): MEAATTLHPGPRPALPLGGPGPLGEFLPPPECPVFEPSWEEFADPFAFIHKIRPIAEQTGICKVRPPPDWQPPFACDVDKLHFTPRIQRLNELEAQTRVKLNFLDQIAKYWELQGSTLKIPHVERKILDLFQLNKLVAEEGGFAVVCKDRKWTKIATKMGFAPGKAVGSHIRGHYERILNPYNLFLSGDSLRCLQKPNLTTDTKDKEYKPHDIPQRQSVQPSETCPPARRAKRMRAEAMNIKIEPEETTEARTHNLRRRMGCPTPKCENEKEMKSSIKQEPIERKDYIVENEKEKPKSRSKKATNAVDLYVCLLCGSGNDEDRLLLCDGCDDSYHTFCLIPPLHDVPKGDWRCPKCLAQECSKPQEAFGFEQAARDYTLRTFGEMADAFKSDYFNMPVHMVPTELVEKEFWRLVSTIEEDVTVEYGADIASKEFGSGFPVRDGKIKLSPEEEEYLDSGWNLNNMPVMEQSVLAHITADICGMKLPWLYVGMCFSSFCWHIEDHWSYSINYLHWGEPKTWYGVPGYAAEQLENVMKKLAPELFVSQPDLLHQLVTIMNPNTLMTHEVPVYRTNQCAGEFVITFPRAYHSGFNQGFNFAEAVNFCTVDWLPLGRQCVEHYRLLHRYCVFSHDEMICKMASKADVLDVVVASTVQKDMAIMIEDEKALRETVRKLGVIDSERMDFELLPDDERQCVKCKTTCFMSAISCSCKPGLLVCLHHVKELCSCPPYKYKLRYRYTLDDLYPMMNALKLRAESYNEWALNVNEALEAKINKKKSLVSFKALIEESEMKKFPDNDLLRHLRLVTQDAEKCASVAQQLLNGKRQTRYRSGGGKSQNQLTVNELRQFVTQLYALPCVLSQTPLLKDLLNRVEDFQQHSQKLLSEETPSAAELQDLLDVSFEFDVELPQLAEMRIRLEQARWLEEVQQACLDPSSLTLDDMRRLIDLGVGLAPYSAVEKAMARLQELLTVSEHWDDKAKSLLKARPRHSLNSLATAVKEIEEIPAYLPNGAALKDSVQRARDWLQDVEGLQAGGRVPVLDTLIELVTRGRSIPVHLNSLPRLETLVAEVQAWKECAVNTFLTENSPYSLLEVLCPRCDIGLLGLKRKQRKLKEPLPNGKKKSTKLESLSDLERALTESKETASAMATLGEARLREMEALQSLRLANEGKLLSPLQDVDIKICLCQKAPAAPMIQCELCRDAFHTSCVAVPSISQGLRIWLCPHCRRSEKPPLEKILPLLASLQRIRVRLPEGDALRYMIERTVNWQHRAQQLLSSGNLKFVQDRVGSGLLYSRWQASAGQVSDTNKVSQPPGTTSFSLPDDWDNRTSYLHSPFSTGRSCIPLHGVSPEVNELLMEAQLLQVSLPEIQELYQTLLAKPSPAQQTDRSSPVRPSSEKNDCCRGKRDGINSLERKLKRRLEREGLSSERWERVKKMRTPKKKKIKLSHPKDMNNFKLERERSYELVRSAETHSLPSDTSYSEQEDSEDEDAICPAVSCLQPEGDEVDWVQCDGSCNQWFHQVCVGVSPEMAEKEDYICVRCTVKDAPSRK

Several values for one entry are separate records, joined by “and”; a condition that tells them apart may be missing. Equal values may be shown once. Results filed as inconclusive are left out. Entries that show only a call come without a potency. Unmarked numbers belong to inactive results. Activity calls are given as the source filed them. Calls follow the shape of the dose curve; as a rule, active = well fitted curve in the direction sought with a large enough effect; inconclusive = small, poorly fitted or top-dose-only effect, or another doubt; inactive = no such curve, though single readings can be large; an effect the other way counts as inactive or inconclusive.

In the case of `NC1[C@H]2CN(c3nc4c(cc3F)c(=O)c(C(=O)O)cn4-c3ccc(F)cc3F)C[C@@H]12` (stereo not given in full), in assay [1], the compound was classed as inactive.
Consider `Cc1cc(C(C#N)c2ccc(Cl)cc2)c(Cl)cc1NC(=O)c1cc(I)cc(I)c1O` (stereo not given), for which the Potency in assay [2] was 1.75 µM (active) and 1.56 µM (active); in assay [3] it was 1.78 µM (active); in assay [4], 3.16 µM (active); in assay [5], 2.78 µM (active) and 2.21 µM (active); in assay [6], 4.47 µM (active); in [7] it was 1.78 µM (active).
In the case of `CC(C)(O)c1ccccc1CC[C@@H](SCC1(CC(=O)O)CC1)c1cccc(/C=C/c2ccc3ccc(Cl)cc3n2)c1`, the Potency is 3.16 µM (active) in assay [3] and 112 µM (active) in assay [7]. In addition, the Potency entry in assay [6] is “inactive”.
For the compound `CC(CN1c2ccccc2Sc2ccccc21)N(C)C` (stereo not given), the Potency result in assay [8] is “inactive”. Further, the outcome in assay [9] was inactive.
On to `Cn1c(=O)c2c(ncn2CC2OCCO2)n(C)c1=O`, for which the Potency entry in [8], in [3] and in assay [4] was “inactive” each time.
For the compound `CN1CCOC(c2ccccc2)c2ccccc2C1` (stereo not given), the Potency entry in [8], in assay [3] and in assay [4] was “inactive” throughout.
`CCN(CC)C(=O)Nc1ccc(OCC(O)CNC(C)(C)C)c(C(C)=O)c1` (stereo not given): the Potency entry in assay [8], in [3] and in assay [4] was “inactive” each time.
`OCC(O)CN1CCN(c2ccccc2)CC1` (stereo not given): the Potency result in assay [8], in [3] and in [4] was “inactive” throughout.
Turning to `CCCCN1CCCC[C@H]1C(=O)Nc1c(C)cccc1C`, the Potency entry in [8], in assay [3] and in [4] was “inactive” throughout.
With `Nc1ccc(S(=O)(=O)Nc2nccs2)cc1`, the Potency result in assay [8] and in assay [4] was “inactive” throughout.
As to `C[C@]12C[C@H](O)[C@H]3[C@@H](CCC4=CC(=O)CC[C@@]43C)[C@@H]1CC[C@@H]2C(=O)CO`, in assay [8], the Potency entry was “inactive”. Further, the outcome in assay [9] was inactive.
As to `CCOc1nc2cccc(C(=O)O)c2n1Cc1ccc(-c2ccccc2-c2nn[nH]n2)cc1`, the Potency result in assay [8], in assay [3] and in assay [4] was “inactive” in each case.
Take `COCCOC(=O)C1=C(C)NC(C)=C(C(=O)OC/C=C/c2ccccc2)C1c1cccc([N+](=O)[O-])c1` (stereo not given): the Potency result in assay [8] is “inactive”. Also, in [9], the call was inactive.
Regarding `NC(=O)c1ncn([C@@H]2O[C@H](CO)[C@@H](O)[C@H]2O)n1`, the Potency result in [8] was “inactive”. Also, the result in assay [9] was inactive.
`C[C@]12CC[C@@H]3c4ccc(O)cc4CC[C@H]3[C@@H]1CCC2=O`: in [8], the Potency result is “inactive”. In addition, in assay [9], the compound was classed as inactive.
Turning to `COc1ccc(Cl)cc1C(=O)NCCc1ccc(S(=O)(=O)NC(=O)NC2CCCCC2)cc1`, the Potency result in assay [8] and in [4] was “inactive” throughout. In addition, the outcome in assay [9] was inactive.
`COc1ccc2cc1Oc1ccc(cc1)C[C@H]1c3c(cc4c(c3Oc3cc5c(cc3OC)CCN(C)[C@@H]5C2)OCO4)CCN1C`: the Potency entry in assay [8], in assay [3] and in assay [4] was “inactive” each time.
Regarding `CN(C)CCC=C1c2ccccc2CCc2ccccc21`, the Potency entry in [8] was “inactive”. For the same compound, in [9], the call was inactive.
On to `CC(CN(C)C)CN1c2ccccc2CCc2ccccc21` (stereo not given), for which the Potency result in assay [8] is “inactive”. Further, the compound was called inactive in [9].
For the compound `Cc1ccc2nc(N)[nH]c(=O)c2c1Sc1ccncc1`, the Potency result in assay [8], in [3] and in [4] was “inactive” in each case.
Consider `Nc1ncnc2c1ncn2[C@@H]1O[C@H](CO)[C@@H](O)[C@H]1O`, for which the Potency entry in assay [8] was “inactive”. Moreover, the outcome in assay [9] was inactive.
`CS(=O)(=O)c1ccc([C@@H](O)[C@@H](CF)NC(=O)C(Cl)Cl)cc1`: the Potency result in [8], in assay [3] and in assay [4] was “inactive” in each case.
Consider `CN(C)CCCN1c2ccccc2Sc2ccc(Cl)cc21`, for which the Potency result in assay [8] is “inactive”. In addition, the call in assay [9] was inactive.
Regarding `CCCn1cnc2c1c(=O)n(CCCCC(C)=O)c(=O)n2C`, in assay [8], the Potency entry is “inactive”. Moreover, the result in assay [9] was inactive.
On to `CC/C=C(\C(=O)N[C@@H]1C(=O)N2C(C(=O)OCOC(=O)C(C)(C)C)=C(COC(N)=O)CS[C@H]12)c1csc(N)n1`, for which the Potency entry in assay [8], in assay [3] and in assay [4] was “inactive” each time.
Take `CC(C)c1c(C(=O)Nc2ccccc2)c(-c2ccccc2)c(-c2ccc(F)cc2)n1CC[C@@H](O)C[C@@H](O)CC(=O)O`: the Potency entry in assay [8] and in [4] was “inactive” throughout.
In the case of `CC(C)C(=O)c1c(C(C)C)nn2ccccc12`, in [8], the Potency result is “inactive”. Moreover, the result in assay [9] was inactive.
Take `CC(C(O)c1ccc(O)cc1)N1CCC(Cc2ccccc2)CC1` (stereo not given): the Potency entry in assay [8], in [3] and in [4] was “inactive” each time. The compound was classed as inactive in assay [9].
As for `CNC(=O)Oc1ccc2c(c1)[C@]1(C)CCN(C)[C@@H]1N2C`, the Potency result in [8], in [3] and in [4] was “inactive” in each case. Also, the result in assay [9] was inactive.
With `CCCCOc1cc(C(=O)OCCN(CC)CC)ccc1N`, the Potency result in [8], in assay [3] and in assay [4] was “inactive” throughout.

(Values after PubChem BioAssay (NCATS).)
